Most compounds without a hit are left out; they make up all but 2% or so of the library.
PGE2 EP2 inh = human EP2 receptor antagonists, primary screen, TR-FRET cAMP, C6 glioma cells. Prostaglandin E2 receptor EP2 subtype (Homo sapiens), P43116. C6 glioma cells expressing human EP2; cells stimulated with saturating PGE2. inhibition, % at 25 µM. hit rate 0.52% among 260,000;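 active = percent inhibition above 40 after rounding to a whole number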;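 also: rat C6 glioma host cells with rolipram phosphodiesterase inhibitor present; the protocol text gives 20 µM as final concentration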
CHT allo act = CHT positive allosteric modulators, primary screen, cell-based, membrane potential dye, choline EC20; High affinity choline transporter 1 (Homo sapiens), Q9GZV3; CHT-expressing cells; hits give high values; LV-AA mutant CHT in HEK293 cells; B-score at 10 µM; hit rate 0.49% among 310,000;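 active = initial fluorescence not abnormally high and integrated response B-score, plate-corrected, over 3 SD above library mean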
Target sequence (Q9GZV3 whole entry, looked up): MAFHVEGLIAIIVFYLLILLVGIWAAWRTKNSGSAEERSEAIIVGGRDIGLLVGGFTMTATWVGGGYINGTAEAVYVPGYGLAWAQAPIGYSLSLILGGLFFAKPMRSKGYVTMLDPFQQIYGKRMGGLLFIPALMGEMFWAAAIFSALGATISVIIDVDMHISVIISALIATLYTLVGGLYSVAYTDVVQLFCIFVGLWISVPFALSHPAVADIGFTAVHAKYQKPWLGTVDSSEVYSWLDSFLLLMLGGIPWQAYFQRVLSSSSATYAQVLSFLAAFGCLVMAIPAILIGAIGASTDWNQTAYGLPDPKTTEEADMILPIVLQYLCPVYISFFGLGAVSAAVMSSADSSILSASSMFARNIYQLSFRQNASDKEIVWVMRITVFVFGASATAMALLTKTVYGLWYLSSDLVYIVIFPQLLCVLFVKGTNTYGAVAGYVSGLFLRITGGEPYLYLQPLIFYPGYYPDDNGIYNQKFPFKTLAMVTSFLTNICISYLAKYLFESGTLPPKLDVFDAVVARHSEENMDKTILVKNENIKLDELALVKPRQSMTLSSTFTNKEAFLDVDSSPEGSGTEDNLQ
EP2 modulator = EP2 receptor modulators, cAMP readout, primary screen, cell-based, HTRF cAMP, PGE2 stimulation; Prostaglandin E2 receptor EP2 subtype (Homo sapiens), P43116; EP2-expressing cells, cAMP HTRF FRET, PGE2 co-stimulation; induction, % at 25 µM; hit rate 0.83% among 260,000;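 active = compounds whose cAMP rise, as percent of the full-agonist control response, exceeds 60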;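 also: rat C6 glioma line stably carrying human EP2 under a CMV promoter; the protocol text gives 20 µM as final concentration; 100% = response of wells given 1 µM PGE2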
CHT inh = inhibitors of human choline transporter CHT; High affinity choline transporter 1 (Homo sapiens), Q9GZV3; CHT-expressing cells, membrane potential dye, choline response; hits give low values; B-score at 10 µM; hit rate 0.86% among 310,000; AID 488975, 2010;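 active = B-score over 3 SD under the library average, and starting fluorescence ratio not unusually high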;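 also: choline stimulus applied at its EC90 after an EC20 pre-addition; B-score computed on integrated fluorescence ratio after choline addition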
CHT act confirm = CHT activators, confirmation, cell-based, membrane potential dye, duplicate; shares compounds with CHT allo act; CHT-expressing cells, membrane potential dye fluorescence (FDSS); % of choline EC20–EC90 response window; HEK293 expressing CHT LV-AA mutant; choline added at its EC20; activation, % at 10 µM; hit rate 91% among 2,500; AID 504833, 2011;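 active = primary screen active, with duplicate mean activation above negative control mean plus 3 SD, cut at about 11% in these data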
HEK293 MP dye = membrane potential response in parental HEK293 cells, counter-screen for CHT activator project, cell-based, membrane potential dye | hit rate 62% among 2,500 | shares compounds with CHT allo act | ratio readout change at 10 µM, hits read low | membrane potential dye fluorescence (FDSS); measured after EC20 choline addition;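 active = duplicate-averaged ratio beyond 3 SD from buffer wells, up or down, though filed actives are nearly all decreases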
The depositor's hits bear a star; i = inactive; · = not tested or not shown.

SMILES	PGE2 EP2 inh	CHT allo act	EP2 modulator	CHT inh	CHT act confirm	HEK293 MP dye
Fc1ccc(-c2n[nH]c3c2CN(Cc2ccccc2)CC3)cc1	3.9	·	-20.7	·	·	·
COc1ccc(OCC(=O)NNC(=O)c2ccco2)cc1	9.6	·	-22.3	·	·	·
Cc1cccc(CN2CCC(CNC(=O)CSc3cc(=O)n(C)c4cc(Cl)ccc34)CC2)c1	4.2	6.37*	-0.9	i	20.9*	i
Cc1ccc(C)c(N2CCN(C(c3cc4cc(C)c(C)cc4[nH]c3=O)c3nnnn3C(C)(C)C)CC2)c1 (stereo unspecified)	4.8	·	40.9	·	·	·
CCOC(=O)c1cccc(NC(=O)CSc2nnc3c(C)cc4cc(OC)c(OC)cc4n23)c1	10.9	·	-7.2	·	·	·
Cc1cc(C)nc(/N=C(\N)Nc2ccc(SC(F)F)cc2)n1	4.9	i	-27.2	i	46.2*	-49*
CC(=O)CSc1nnc(-c2ccncc2)n1-c1ccccc1	4.9	·	-17.4	·	·	·
CCOc1ccc2[nH]c(=O)c(CN(C3CCCCC3)C(CC)c3nnnn3C3CCCC3)cc2c1 (stereo unspecified)	11.1	·	27.9	·	·	·
OC(c1cccc(Cl)c1)c1nccc2ccccc12 (stereo unspecified)	·	i	·	i	·	·
COc1ccc(NC(=S)NC(C)c2ccncc2)cc1OC (stereo unspecified)	4.4	i	-40.4	i	18.0*	i
Cc1cccc(C)c1NC(=O)CSc1nc2cc3c(cc2cc1C#N)OCCO3	19.2	·	9.9	·	·	·
CCCCNC(=S)N(C)/N=C/c1c(F)c(F)c(F)c(F)c1F	10.6	6.5*	52.5	i	17.3*	i
CCN(CC)CCN(Cc1cc2ccc(C)c(C)c2[nH]c1=O)C(=S)NCc1ccco1	8.1	i	-25.9	i	16.3*	-24.9*
O=C(O)c1ccc2cccnc2c1O	8.1	i	16.2	i	·	·
CCC(c1nnnn1C1CCCCC1)N(Cc1cc2cccc(C)c2[nH]c1=O)C1CCCCC1 (stereo unspecified)	7.5	·	16.7	·	·	·
O=C(Nc1ccccc1)OC1CCC2CC1CCC2OC(=O)Nc1ccccc1 (stereo unspecified)	26.7	i	-79.3	i	32.4*	i
CCN1CCN(c2nc3c(C)cccn3c(=O)c2C=C(C#N)C#N)CC1	·	7.28*	·	i	50.0*	-60.7*
COc1ccccc1CC(=O)Nc1ccc(Cl)cc1C(=O)O	5.1	i	-18.6	i	·	·
CN(C)CCSc1nnc2sc3ccccc3n12	5.2	6.58*	22.0	i	57.5*	-54.9*
CCCc1n(CC(O)COc2ccc(Br)cc2)c2ccccc2[n+]1C (stereo unspecified)	13.5	·	-5.9	·	·	·
c1ccc(CN2CCN(CCCNc3ccc4nnc(-c5ccccc5)n4n3)CC2)cc1	9.2	7.84*	1.7	i	54.1*	-47.8*
Cc1cccn2c(=O)c(C=C(C#N)C#N)c(N3CCN(C)CC3)nc12	·	8.46*	·	i	56.2*	-65.3*
Cc1cccc(Oc2nc(CN3CCOCC3)nc3sc4c(c23)CCCC4)c1	14.5	i	39.5	i	35.2*	i
O=C(CSCc1nc2ccccc2[nH]1)N1CCN(c2cccc(Cl)c2)CC1	9.7	i	-11.0	i	·	·
CCn1c(COc2ccc(C)cc2)nnc1SCC(=O)NC1CCCCC1	6.8	·	-2.4	·	·	·
SMILES	PGE2 EP2 inh	CHT allo act	EP2 modulator	CHT inh	CHT act confirm	HEK293 MP dye
CCOC(=O)c1cnc2ccc(C(=O)OC)cc2c1Nc1cccc(C(=O)O)c1	5.1	10.7*	45.8	i	74.8*	-74.4*
NCCCC[C@H]1CN=C(N)N1CC1CCCCC1	9.1	i	·	i	·	·
CCOc1cccc(NC(=O)C2CCN(c3nc(C)cc(C)n3)CC2)c1	13.4	·	28.0	·	·	·
CCn1c2cc(C)oc2c2cnn(Cc3ccc(F)cc3)c(=O)c21	·	·	13.5	·	·	·
COc1ccc(OC)c(NC(=O)Cn2cc(C(=O)C(C)C)c3ccccc32)c1	4.3	·	-14.2	·	·	·
CCN1CCC2(CC1)C(C#N)=C(N)Oc1c2sc2nc(C)cc(C)c12	14.0	6.7*	0.3	i	38.7*	i
O=C(Nc1ccccc1)N(Cc1ccco1)Cc1cc2cc3c(cc2[nH]c1=O)OCO3	14.8	·	-3.8	·	·	·
CN(C)c1ccc(-c2nc3cnccn3c2Nc2ccc3c(c2)OCCO3)cc1	8.6	7.09*	-69.2	i	59.2*	-22.8*
Nc1ccc2c(c1)Cc1cc([N+](=O)[O-])ccc1-2	7.5	i	-67.2	i	·	·
C[C@H](CCC(=O)O)[C@H]1CC[C@H]2[C@@H]3CC[C@@H]4C[C@H](O)CC[C@]4(C)[C@H]3CC[C@]12C	·	i	·	i	·	·
COc1ccc(OC)c(S(=O)(=O)N2CCC(C(=O)Nc3ccccc3OC)CC2)c1	9.5	·	-5.5	·	·	·
CCOc1ccc(-c2nnn(CC(=O)Nc3cc(C)ccc3OC)n2)cc1OCC	12.2	·	21.3	·	·	·
CCCCc1n(CC(=O)c2ccc(Cl)cc2)c2ccccc2[n+]1C	6.7	i	18.1	i	13.8*	i
CCN(CC)S(=O)(=O)c1ccc(Cl)c(NC(=O)c2cc(Cl)cc(Cl)c2)c1	7.1	i	9.0	i	·	·
COc1ccc(-c2cc(C(=O)NNC(=O)c3csc(N4CCOCC4)n3)c3ccccc3n2)cc1OC	·	7.29*	·	i	10.6*	i
COc1ccccc1OCCN(C)C(=O)c1cnn(-c2ccc(F)cc2)c1	9.0	·	-33.5	·	·	·
O=C1c2cnc3nc(SCc4ccc(Cl)cc4)nn3c2CC2c3ccccc3CCN12 (stereo unspecified)	5.3	6.95*	35.2	i	-2.4	i
CS(=O)(=O)C1=NSC2=NC(=O)/C(=C\c3ccc(OC(=O)c4ccco4)cc3)C(=N)N21	·	i	·	i	·	·
O=c1[nH]c2cc3c(cc2cc1CN(Cc1ccco1)C(=S)Nc1ccccc1)OCCO3	17.5	·	-36.1	·	·	·
Cc1cccc(COCC(Cc2ccccc2)N2CCN(C(=O)c3ccc(C(F)(F)F)cc3)CCC2=O)c1 (stereo unspecified)	3.1	i	17.5	i	34.8*	i
CCOc1ccc(C(C(=O)NC2CCCC2)N(C(=O)c2ccco2)C2CCCC2)cc1 (stereo unspecified)	4.6	·	-15.7	·	·	·
Cn1c(=O)c(=O)n(C)c2cc(N3CCOCC3)c(NS(=O)(=O)c3ccc(F)c(Cl)c3)cc21	·	6.56*	·	i	48.5*	-51.4*
CC(=O)C1=C(O)C(=O)N(CCCNCCO)C1c1ccc(C)cc1 (stereo unspecified)	7.8	·	13.7	·	·	·
Clc1ccc(C[n+]2cc(-c3ccccc3)n3c2CCC3)cc1Cl	7.4	7.84*	-4.2	i	18.2*	-27.4*
COc1ccc(C(=O)N/N=C/c2cc3ccccc3[nH]c2=O)cc1	8.1	i	-62.8	i	29.4*	-31.7*
Cc1ccc(-n2c(C)c(C)c3c(NCCCO)ncnc32)cc1	·	i	·	i	·	·
COc1ccccc1N(C(=O)c1ccco1)C(C(=O)NC1CCCC1)c1cccs1 (stereo unspecified)	6.4	11.1*	23.1	i	22.7*	i
COC(=O)C1=C(C)N(Cc2ccccc2)C(=NCc2ccccc2)N[C@H]1c1cccc(F)c1	·	16.1*	·	i	39.6*	i

Compound activity (PubChem BioAssay)
